Test results as given in ChEMBL document CHEMBL3988442, “University of Dundee, Small-Polar-MMV Screening Library” (2021).
The whole screen tested about 53,000 compounds, of which about 900 (1.7%) showed an effect of 50% or more. The sample holds strong results, similar compounds and a random draw of the others, so the mix is not that of the screen.

test system: Mycobacterium tuberculosis; assay: Cornell - Phenotypic assay to identify agents that inhibit growth of Mycobacterium tuberculosis; format: functional; design: scale not given: direction of the effect not stated beside the values; conditions: 10 mM as filed; unlikely as a test dose

SMILES	Percent Effect [%]
O=C(CC1=CSC2=NCCCN12)N1CCCCCC1c1ccco1 (stereo not drawn)	-8.894
O=C(CN1CCC(c2ccccc2)CC1)NCc1cc2n(n1)CCNC2	-6.243
COc1ccc(NC(=O)CCn2nc(-c3cccs3)oc2=O)cc1OC	-4.295
COc1ccccc1CCNC(=O)C1CCC(Cn2cnnn2)CC1 (stereo not drawn)	3.007
O=C(O)C(F)(F)F.c1cncc(-c2ccc3c(c2)C2(CC3)CCN(c3nncs3)CC2)c1	85.45
CCn1nc(C)c(CNC(=O)c2nnc3ccc(OC)cc3n2)c1C	-22.43
NC(=O)C1CCN(C(=O)CCSCc2ccc(Cl)c(Cl)c2)CC1	42.57
COc1ccc(OC)c(C2CCN(C3CCOCC3)C2)c1 (stereo not drawn)	-54.14
CC(C)c1cc(C2CCCN2C(=O)c2cn3ccsc3n2)no1 (stereo not drawn)	31.59
Cc1nc(-c2ccccc2)nc2c1CCN(Cc1nccn1C)CC2	6.349
CN(Cc1ccc(CCC(C)(C)O)cc1)CC1(CO)CC1	3.977
CN(C)S(=O)(=O)N1CCCCCC1c1cc(-c2ccc(F)cc2)no1 (stereo not drawn)	73.32
CN1C(=O)C2(CC(=O)Nc3[nH]ncc32)c2cc(Cl)ccc21 (stereo not drawn)	9.602
Cn1c(NCc2ccc(C(N)=O)cc2)nc2cc(Cl)ccc21	60.39
O=C(O)C(F)(F)F.O=C([C@H]1C[C@@H]2CCN(c3cccc(F)c3)C[C@H]2O1)N1CCCC1	12.3
Cc1c(CN2CCCCC2)c(O)n(CCO)c(=O)c1C#N	38.65
COc1ccc2c(c1)CN(c1cc(N3CCCC3CO)ncn1)CC2 (stereo not drawn)	24.46
COc1cccc(OC2CN(C(=O)c3ccnc(OC)c3)C2)c1	17.3
N#Cc1c(Cl)nsc1NCc1ccc(N2CCC(CO)CC2)cc1	51.2
CCc1ccc(CN(C(=O)CCn2cc(S(N)(=O)=O)cn2)C2CC2)cc1	-10.53
C[S+]([O-])c1nncn1CC(=O)c1ccc(Cl)c(Cl)c1 (stereo not drawn)	51.67
CC(C)NC(=O)N1CCN(Cc2ccccn2)CC2(CC(=O)N(C)C2)C1.O=C(O)C(F)(F)F.O=C(O)C(F)(F)F (stereo not drawn)	-0.1639
CNC(=O)CNC(=O)c1ccc(-c2scnc2C)nc1	51.37
O=C(c1cc(F)ccc1O)N1CCN(C2CCOCC2)CC1	23.2
Cl.Fc1cccc(CN2CCC(c3cc4ncccc4cn3)CC2)c1F	106.5

SMILES	Percent Effect [%]
CN1CCOC(CN(C(=O)CCc2cnn(C)c2)c2nccs2)C1 (stereo not drawn)	-11.48
CCC1CN(CCNS(C)(=O)=O)c2ccccc2O1 (stereo not drawn)	23.74
CCNC(c1ccc(CC)cc1)c1cccnc1 (stereo not drawn)	-41.16
Cc1nc(N)cc(N2CCCC(COc3cccc(F)c3)C2)n1 (stereo not drawn)	43.67
CCCN(CCc1ccccn1)C(=O)Cn1cc(C)cn1	6.805
CN(CC(=O)NCc1ccccn1)C1CCCN(c2cccnn2)C1 (stereo not drawn)	-22.52
CN1CCOC(CNCC(=O)NCCc2ccc3c(c2)OCCO3)C1 (stereo not drawn)	-19.13
Cc1ncncc1C(=O)N1CCOC(C(=O)NC2CCCC2)C1 (stereo not drawn)	-44.04
Cc1cc(C2CCCCN2C(=O)c2cccn2C)nc2nccn12 (stereo not drawn)	14.54
O=C(Nc1ccnc2ccnn12)c1ccc(NC2CC2)nc1	-11.01
Cc1nc(N2CCCC2)nc2c1CCN(Cc1nccn1C)CC2.O=C(O)C(F)(F)F	0.1901
CCOC(=O)Cn1c(=O)nc2n1C(=O)N(c1ccccc1)C2	-0.8928
CCc1ccc(S(=O)(=O)Nc2ccn(CC(=O)OC)n2)cc1	68.94
Cc1cnn(C2CN(Cc3nc(-c4ccccc4C)no3)C2)c1	-13.18
CC(=O)N1CCN(C(=O)Nc2ccccc2Cl)[C@H]2CS(=O)(=O)C[C@H]21	4.723
Cc1nc(NCc2cccc(F)c2)cc(C2CCNCC2)n1.Cl	-9.727
OCc1ccc(CN(CCCn2ccnc2)Cc2cccnc2)o1	33.2
OC1(CN2CCCC(Cn3cncn3)C2)CCCCC1 (stereo not drawn)	2.144
O=C(COc1coc(CN2CCCCC2)cc1=O)c1ccc(Cl)cc1	53.44
Cc1cnn(C2CN(Cc3nc(C(C)(C)C)no3)C2)c1	-9.455
CNCc1cc(F)ccc1Oc1ccc(Cl)cc1	-16.87
Cc1ccn(-c2ccccc2NCc2cccnc2)n1	-17.76
Cc1cc(-c2nccs2)nc(C2CCN(Cc3cccs3)CC2)n1	25.07
Cc1cccc(OC2CCN(C(=O)Cn3ccc4ccccc43)CC2)n1	59.2
CC(c1ccc(F)cc1F)N1CCN(CCC(=O)NC(N)=O)CC1 (stereo not drawn)	-2.983

SMILES	Percent Effect [%]
Cc1ncc(CNC(=O)CCc2cccs2)c(C2CCCN2C)n1 (stereo not drawn)	-2.251
CC(C)(C)Oc1ccncc1NCc1cscn1	55.35
Cc1ccc(CN(CCN(C)C)Cc2c(C)nc3sccn23)o1.O=C(O)CC(O)(CC(=O)O)C(=O)O	26.14
CCN(Cc1ccco1)C(=O)c1cc(OC)c2c(c1)OCCO2	11.52
C[S+]([O-])c1nncn1CC(=O)c1ccc2c(c1)CCO2 (stereo not drawn)	2.009
O=C(O)C(F)(F)F.O=C(O)C(F)(F)F.O=C(O)C(F)(F)F.c1cnc(NC[C@H]2OC[C@@H]3CCN(Cc4cccnc4)C[C@@H]32)nc1	43.57
Cc1nccc(-c2cccc(NCC(=O)N3CCNC(=O)C3)c2)n1	4.567
CC(C)N1CC(n2ccnc2-c2nccn2C)CC1=O (stereo not drawn)	-23.92
Cc1cccc2c1cnn2CCC(=O)NCc1csc(C2CC2)n1	28.59
CCOc1cccc(NC(=O)c2cc(C)on2)n1	7.843
O=C(c1cc(COc2ccc3c(c2)OCO3)[nH]n1)N1CCSCC1	102
Cc1nc(N)cc(C2(C)CCCNC2)n1 (stereo not drawn)	52.22
CC(C)Cn1nc2ccc(S(=O)(=O)N3CCC(C)CC3)cn2c1=O	2.551
CN1C(=O)[C@H](OC(N)=O)[C@@H](C(=O)Nc2ccccc2)C12CCNCC2	-56.88
O=c1[nH]c(CN2CCN(CC(F)(F)F)CC2)nc2ccccc12	9.356
O=C(c1cc(C2CC2)[nH]n1)N1CCN(Cc2ccc3c(c2)OCO3)CC1	83.19
Cc1cc(N2CCC(CC(N)=O)CC2)nc(-c2ccncc2)n1	23.93
O=C(NC1CCCN(Cc2c(F)cccc2F)C1)c1cc[nH]n1 (stereo not drawn)	-25.78
CCN1CCCC(NC(=O)CCn2c(C(F)F)cc3cccnc32)C1 (stereo not drawn)	6.84
CC(C#N)CN(C)C(=O)CCNC(=O)OC(C)(C)C (stereo not drawn)	19.92
Cn1cc(CN2CCc3nc4sccc4c(=O)n3CC2)cn1	-10.08
Cn1cc(CN(Cc2ccccc2)CC(O)c2cccs2)cn1 (stereo not drawn)	103.2
Cc1ccc(N2C[C@@H]3OCCN(Cc4c(C)noc4C)[C@@H]3C2)nn1	2.66
